Measurements: PubChem BioAssay (NCI)
About 83,000 compounds went through this panel and 20% of them were active in at least one assay; those are over-represented in the sample as a whole.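 Cell lines were cultured in 96-well plates, exposed to a single compound concentration, and assessed for percent growth 48 hours later.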 A number with no mark means an inactive call. Calls of active or inactive are those of the source. The calls were made as follows: active = growth percent below 10; inactive = the rest.

How the values were obtained:
Assay in all cases: NCI-60 one-dose screen, 48 h (100 = growth as untreated, 0 = no growth, -100 = all killed)
SK-MEL-2 melanoma = conditions: 10 µM unless noted
EKVX NSCLC = conditions: 10 µM unless noted
SN12C renal = conditions: 10 µM unless noted
UO-31 renal = conditions: 10 µM unless noted
TK-10 renal = conditions: 10 µM unless noted
ACHN renal = conditions: 10 µM unless noted
CAKI-1 renal = conditions: 10 µM
A498 renal = conditions: 10 µM unless noted
CCRF-CEM leukemia = conditions: 10 µM unless noted
MOLT-4 leukemia = conditions: 10 µM unless noted
SR leukemia = conditions: 10 µM unless noted
RPMI-8226 leukemia = conditions: 10 µM unless noted
OVCAR-8 ovarian = conditions: 10 µM unless noted
OVCAR-5 ovarian = conditions: 10 µM unless noted
OVCAR-4 ovarian = conditions: 10 µM unless noted
IGROV1 ovarian = conditions: 10 µM unless noted
OVCAR-3 ovarian = conditions: 10 µM unless noted
HS 578T breast = conditions: 10 µM unless noted
NCI/ADR-RES ovarian = conditions: 10 µM unless noted
SK-OV-3 ovarian = conditions: 10 µM unless noted

| SMILES | growth (SK-MEL-2 melanoma) | growth (EKVX NSCLC) | growth (SN12C renal) | growth (UO-31 renal) | growth (TK-10 renal) | growth (ACHN renal) | growth (CAKI-1 renal) | growth (A498 renal) | growth (CCRF-CEM leukemia) | growth (MOLT-4 leukemia) | growth (SR leukemia) | growth (RPMI-8226 leukemia) | growth (OVCAR-8 ovarian) | growth (OVCAR-5 ovarian) | growth (OVCAR-4 ovarian) | growth (IGROV1 ovarian) | growth (OVCAR-3 ovarian) | growth (HS 578T breast) | growth (NCI/ADR-RES ovarian) | growth (SK-OV-3 ovarian) |
| --- | --- | --- | --- | --- | --- | --- | --- | --- | --- | --- | --- | --- | --- | --- | --- | --- | --- | --- | --- | --- |
| CCOC(=O)c1nn(-c2ccc(C)cc2)c(=O)c2c(N)c(C#N)c(-c3ccc(OC)cc3)cc12 | 95.1% | 84.7% | 85.6% | 80.5% | 125% | 93.6% | 92% | 118% | 103% | 114% | 127% | 98.6% | 101% | 94.3% | 101% | 80.2% | 108% | 90.1% | 106% | – |
| Oc1ccccc1-c1nnc(SCc2ccc(O)c3ncccc23)o1 | 34.1% | 53.1% | 18.5% | 14.7% | 43.9% | 25.4% | 25.3% | 81.7% | 28.1% | 36.3% | 43.3% | 13.5% | 26.4% | 68.4% | – | 53% | 29.7% | 6.2% (active) | 49% | 19.5% |
| Cc1ccc(/C=C/CC(=O)Nc2ccc(C(=O)Nc3ccc(F)cc3N)nc2)cn1 | 31.3% | 49.8% | 57.6% | 25.3% | 6.58% (active) | 31.6% | 26.4% | -3.27% (active) | 17.8% | 18.1% | 31.4% | 8.53% (active) | 29.1% | 38.5% | 43.9% | 43.9% | – | 35.6% | 53.6% | – |
| COc1ccc(NC2=C(Cl)C(=O)C(C)=C(C)C2=O)cc1 | 89.6% | 31.4% | 87.7% | 89.9% | 149% | 88.8% | 91.5% | 83.3% | 2.14% (active) | 21.8% | 20.6% | 68.8% | 51.8% | 103% | -98.7% (active) | -49.1% (active) | – | 95.1% | 93.9% | – |
| Cn1cc2c(c1)-c1c(sc3nc(-c4ccc(NC(=O)Nc5cc(C(C)(C)C)on5)cc4)cn13)CC2 | 65.5% | 60.2% | 59.9% | 18.2% | 95.4% | 42.1% | 28.1% | 32.1% | 28.2% | 12% | 9.8% (active) | -7.75% (active) | 53.8% | 74.8% | – | 66.7% | – | -0.139% (active) | 52.8% | 49.3% |
| O=C(Nc1ccc(F)cc1)c1cc(-c2ccc(F)cc2F)ccc1O | -8.37% (active) | 30.5% | 3.57% (active) | -8.25% (active) | 13.1% | 9.87% (active) | -0.83% (active) | -28.7% (active) | 17.8% | 13.9% | 26.2% | -11.7% (active) | 7.54% (active) | 69.4% | – | 14.7% | – | 6.19% (active) | 5.27% (active) | -8.88% (active) |
| CCC(=O)Nc1ccc(-c2nc(-c3cccc(O)c3)c(-c3ccnc(Br)c3)[nH]2)cc1 | 65.9% | 88.4% | 67.4% | 69.7% | 87.6% | 82.8% | 65.1% | 70.5% | 22.4% | 39.9% | 38.2% | – | 51.8% | 92.9% | 51.1% | 85.4% | 67.5% | 23% | 96.5% | 93.9% |
| COC(=O)Nc1ccc(-c2nc(-c3cccc(O)c3)c(-c3ccnc(Br)c3)[nH]2)cc1 | 77.8% | 68.5% | 60.4% | 42.9% | 73.5% | 60.4% | 45.6% | 73.4% | 22.8% | 21.5% | 32.7% | – | 35.6% | 92.9% | 45.5% | 65.7% | 50.8% | 27.7% | 76.1% | 79.3% |
| COc1ccc(Oc2ccc(C3CC(c4cc(OC)c(OC)c(OC)c4)=NN3C(C)=O)cc2)cc1 (configuration not stated) | 49% | 25.4% | 22.3% | 10.1% | 20% | 20.8% | 36.1% | 29.5% | 37.7% | 14.2% | 35.7% | – | 30.3% | 50.2% | 18% | 19.7% | 25.1% | 51.3% | 19.8% | 50.9% |
| Oc1ccc(CSc2nnc(-c3ccccc3)n2-c2ccccc2)c2cccnc12 | 30.8% | 18.5% | 19.5% | -19.8% (active) | 27.3% | 6.88% (active) | 10.5% | 12.7% | 9.93% (active) | 15.6% | 33.6% | 10.9% | 16.8% | 43.7% | 15.8% | 9.4% (active) | 6.38% (active) | 9.17% (active) | 8.58% (active) | – |
| O=S(=O)(Nc1ccc(-c2nc(-c3cccc(O)c3)c(-c3ccnc(Br)c3)[nH]2)cc1)c1ccccc1 | 23.5% | 53.3% | 44.3% | 24.7% | 55.7% | 28.4% | 25.6% | 49.4% | -2.56% (active) | -20.9% (active) | -9.8% (active) | – | 9.98% (active) | 64.6% | 9.17% (active) | 42.1% | – | -0.856% (active) | 61.1% | 54.7% |
| Cc1occc1-c1nc2s/c(=C\c3cn(-c4ccccc4)nc3-c3ccccc3)c(=O)n2n1 | 99.9% | 99.4% | 89.3% | 90.5% | 106% | 108% | 89.2% | 92.9% | 90.9% | 107% | – | 99.1% | 101% | 99.5% | 97% | -96.2% (active) | – | 105% | 97.9% | 113% |
| COc1cc(C2=NN(C(C)=O)C(c3ccc(N4CCOCC4)cc3)C2)cc(OC)c1OC (configuration not stated) | 97% | 101% | 98.3% | 84% | 108% | 99.6% | 94.7% | 78.7% | 97.3% | 106% | 108% | – | 101% | 103% | 107% | 98.5% | 120% | 108% | 99.5% | 97.4% |
| O=C(NCCCNc1cc(-c2cn(-c3ccccc3)nc2-c2cccc(O)c2)ccn1)Nc1cccc(C(F)(F)F)c1 | 58.1% | 45.7% | 56.5% | 23.8% | 88.3% | 47.6% | 36.9% | 18.3% | 29.2% | 11.6% | – | 4.35% (active) | 56.1% | 56% | 38.9% | 44.2% | 49.6% | 7.27% (active) | 48.1% | 57.5% |
| CC1(C)CC[C@]2(C(=O)N3CCCN(CC#N)CC3)CC[C@]3(C)C(=CC[C@@H]4[C@@]5(C)CC[C@H](O)C(C)(C)[C@@H]5CC[C@]43C)[C@H]2C1 | 76.8% | 91.2% | 59.6% | 63.7% | 81.7% | 59% | 43.7% | 39.8% | 18.2% | 19.1% | – | 19.9% | 55.7% | 84.1% | 86.7% | 66.1% | – | 78.8% | 57.2% | 83.7% |
| N/C(=N\c1nc2c(Cl)cccc2s1)C(Cl)(Cl)Cl | 105% | 52.6% | 91.9% | 61% | 83.5% | 19.6% | 43.9% | 29.9% | 97.3% | 92.1% | – | 53.3% | 87.6% | 95.5% | 76% | 89.1% | 57.9% | 80.2% | 89% | 91.3% |
